From the supplement of paper PMC6555819

Assays:
Assay in all cases: PBM binding z-score (relative to random genomic background probes); higher = stronger binding; sequences stand for … in GC…GCGATTGACAGCGTAGAATGAAGG
[1] = system: RARb homodimer (NR concentration 270 nM)
Procedure, shortened: (§1)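 Antibodies against each partner of ligand-free nuclear receptor dimers (one per run) detected binding on custom Agilent 4×180K protein-binding microarrays after 1 h incubation. The double-stranded probes had 34-nt variable regions carrying direct-repeat seeds, single-nucleotide variants, half-site ablations and random human genomic background sequences. Binding z-scores, from regression-normalized fluorescence, use the random background probes as reference.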

[2] = system: RARg:RXRa (NR concentration 270 nM, RXRa partner concentration 90 nM)
Procedure, shortened: as §1

[3] = system: RARg homodimer (NR concentration 270 nM)
Procedure, shortened: as §1

[4] = system: RXRa DBDmut IVT, anti-RXR (DBD mutation: RXRa K156A/R161A, NR concentration 90 nM)
Procedure, shortened: as §1

[5] = system: RXRa homodimer (NR concentration 180 nM)
Procedure, shortened: as §1

[6] = system: THRa:RXRa (NR concentration 90 nM, RXRa partner concentration 90 nM)
Procedure, shortened: as §1

[7] = system: THRa homodimer (NR concentration 90 nM)
Procedure, shortened: as §1

[8] = system: VDR homodimer (NR concentration 270 nM)
Procedure, shortened: as §1

Sequence | PBM binding z-score [1] | PBM binding z-score [2] | PBM binding z-score [3] | PBM binding z-score [4] | PBM binding z-score [5] | PBM binding z-score [6] | PBM binding z-score [7] | PBM binding z-score [8]
CAAACTAGGTCACCGGAAGGTCAAAATCCGCATG | 5.17 | 7.81 | 7.09 | 2.39 | 5.88 | 4.39 | 2.94 | 3.11
GCTTACGGGTCAAAGGTTATAGGATGAATAGAAT | 3.6 | 6.89 | 4.67 | 2.7 | 9.57 | 3.78 | 0.0155 | 1.65
TAGGCTAGGTCATTGGGCCAGTATAGTACGCATC | 2.94 | 3.67 | 4.61 | 1.54 | 2.5 | 2.54 | 0.641 | 1.09
ATCTCTAGGTAACCAAGTCCAGTGAATGCCGAAC | 0.289 | 0.196 | 0.238 | 0.275 | 0.184 | 0.825 | 0.807 | 0.463
AGTCAAAGTTCACTTGGTAACGTAAGATTCAGCT | 3.71 | 4.88 | 5.66 | 4.24 | 3.44 | 1.6 | -0.48 | 4.05
TCATATAGGTAAACAGGTGAAACTCCGTAAGTTA | 0.92 | 0.806 | 0.575 | 1.37 | 1.47 | 0.984 | 0.268 | 0.307
CATAGCAGGCCAATCTGGGTCACTCAAGGCTTGA | 1.85 | 1.44 | 1.57 | -0.0976 | 1.09 | 3.69 | 0.366 | -0.0851
ATACCAAGGTGATCGTGAGGTCATTGATACTAAC | 4.17 | 4.94 | 3.31 | 1.63 | 3.99 | 4.6 | 4.6 | 4.77
CCTACTGGGCCAAGGTCATTGAACAGTCAAAGCA | 3.4 | 3.82 | 3.72 | 0.677 | 3.68 | 3.5 | 2.14 | 2.77
CCTACTGGGACAAAGGTCATTGATTCCAATGCTC | 4.66 | 5.3 | 4.6 | 1.83 | 5.76 | 3.57 | 1.25 | 2.94
GGAGCGAGGGCAAGTTGATAGCAGAGTTTGATGG | 1.55 | 1.41 | 1.95 | 2.04 | 0.51 | 0.876 | 0.0322 | 1.48
GCTTGTAGATCAAGGTTTAGAAAGACTAAGCTAA | -0.764 | -0.251 | -0.299 | -0.0471 | -0.469 | -0.36 | -0.736 | -0.186
CCAGACAGGAGAAAGGTAACTCAGTCTGGTACGC | 0.0408 | 0.115 | -0.016 | -0.0562 | 0.502 | -0.00788 | -0.183 | -0.102
AGTCAAAGCTCACTAGGTAACGTAAGATTCAGCT | -0.396 | -0.184 | -0.065 | -0.217 | 0.00455 | 0.131 | -0.137 | -0.474
ACTAGCAGGCCAAGTTTGGGTCACTCATACAAAG | 2.32 | 2.26 | 1.53 | -0.0603 | 0.947 | 2.47 | 1.27 | 0.331
CCTACTAGGCCAAAGGTCATTGATTCCAATGCTC | 4.84 | 6.22 | 5.49 | 2.06 | 6.88 | 3.67 | 1.45 | 2.65
GCGACTGGGGCATCAGCAGGTGACCATAACTTAA | 0.835 | 0.367 | 0.374 | -0.296 | -0.0343 | 0.956 | -0.08 | -0.617
TAGCCTAGGTCATATCGGGCCAGTATACGCTATA | 2.44 | 3.33 | 3.95 | 1.17 | 2.49 | 4.54 | 0.783 | 0.939
TATACAGGGTCAAAGGCCAGAGTCCGAATGTCGA | 3.69 | 5.63 | 4.75 | 2.69 | 6.54 | 3.62 | 0.963 | 2.67

Sequence | PBM binding z-score [1] | PBM binding z-score [2] | PBM binding z-score [3] | PBM binding z-score [4] | PBM binding z-score [5] | PBM binding z-score [6] | PBM binding z-score [7] | PBM binding z-score [8]
GGAACGAGGGCTAAGTTGATAGCATCTGTCGACG | -0.586 | -0.0723 | 0.11 | 0.186 | -0.114 | -0.638 | -0.828 | -0.365
TAGCCTAGGTCATTGAGCCAGTATAGTACGCATC | 2.68 | 3.9 | 4.06 | 1.72 | 2.9 | 2.79 | 0.737 | 1.03
CCTACGGGGCCATCAGGTCATTGATATCAACGTT | 3.1 | 3.1 | 2.83 | 0.971 | 2.02 | 3.6 | 2.97 | 2.45
GCTAGTTGGTCACTAAAAGGTCACACACCGGTCG | 5.51 | 5.78 | 5.45 | 0.465 | 5.16 | 3.61 | 1.7 | 2.13
TCTTGTAGATCACGCAGGTTAAGAAAGCCTGAGT | 0.254 | 0.174 | 0.0532 | 0.693 | 0.723 | 0.601 | -0.33 | -0.258
TAGCCTAGGTTATTCAGGGGCCAGTATAGAAAGC | 0.985 | 3.15 | 0.714 | -0.074 | 0.459 | 1.93 | -0.239 | -0.459
TCTAGTAGTTGATTAGGGCAACCGAAACAGCGGA | 0.439 | 0.0761 | -0.0123 | 0.339 | 0.492 | 0.48 | -0.325 | -0.315
CCGAGTAGGTTGTGGGGCATTCAGGCAACGGTGA | 0.739 | -0.398 | -0.497 | -0.201 | -0.326 | 0.119 | 0.578 | 0.435
TCGAGTAGGTTAGGAGCATTCAGAATGGCGTCGA | -0.383 | -0.196 | -0.317 | -0.149 | 0.0721 | -0.459 | -0.881 | -0.161
CGTCCAAGGTCAAGGTTAGTGAAAGAGACTCGAA | 4.33 | 5.94 | 6.75 | 3.28 | 5.75 | 3.98 | 2.66 | 1.85
AGTCAAAGTTCAGGACGAGGCAACGTAAAGCACG | 2.9 | 3.86 | 4.55 | 3.06 | 2.86 | 2.76 | 0.753 | 1.61
CGTTCAAGGTCAATGCTAGGTCAGTGAAAGCATT | 4.78 | 7.74 | 7.18 | 4.09 | 5.88 | 4.72 | 3.33 | 3.44
ATATGTAGGGTACATCCGGGTCATTCAGGCTATG | 2.84 | 2.44 | 1.86 | 2.66 | 2.64 | 3.83 | 2.45 | 5.83
CAAACTAGGACACGAAAGGTCAAAGTCGAATGAC | 4.86 | 5.9 | 5.66 | 1.45 | 6.74 | 4.08 | 1.94 | 2.91
CCGACTGGGGCAAGTTTACCATAACGCACAGCCA | 0.697 | 0.446 | 0.667 | 0.533 | 0.261 | -0.0579 | -0.484 | 0.132
CCTAGCAGGCCAATCTGGGTCAATCAAGGCTTGA | 1.85 | 0.779 | 1.13 | 0.108 | 0.518 | 3.67 | -0.0726 | -0.0739
CCTAGTTAGTCAGGAGGTCACACACCGGATATGA | 4.28 | 4.25 | 3.72 | 1.38 | 4.86 | 3.74 | 2.73 | 3.01
AGTCAAAGTCCACTAGGTAACGTAAGATTCAGCT | 0.615 | 0.39 | 0.85 | 0.801 | -0.0426 | 0.284 | 0.284 | -0.159
TCATATAGGTAAGGGTGAAAGTCGAACGATATGA | 0.703 | 0.914 | 0.595 | 0.475 | 1.36 | 0.89 | -0.108 | -0.201

Sequence | PBM binding z-score [1] | PBM binding z-score [2] | PBM binding z-score [3] | PBM binding z-score [4] | PBM binding z-score [5] | PBM binding z-score [6] | PBM binding z-score [7] | PBM binding z-score [8]
CCGACTGGGGCAGAAAGGTTACCATGCCATCCGG | 2.33 | 1.54 | 1.08 | -1.07 | 1.72 | 1.05 | -0.541 | -0.201
AGAATGAGGTTAAGATCAGGTAAACAGAATACAT | 0.989 | 2.66 | 1.76 | 1.17 | 2.81 | 3.55 | 1.36 | 0.461
TCTGCTAGATCAGTTGGTCAGCTAACGAGCTGCC | -0.799 | -0.667 | -0.644 | -0.256 | -0.419 | -1.77 | -1.48 | -1.49
ATCGAAAGGTCGTGAGGTGAGCATACAGAAAGGC | 3.19 | 4.58 | 4.26 | 1.12 | 5.3 | 3.45 | 1.68 | 0.917
TCTTGTAGATCAATAGAGGTTAACAAAGTGCGCT | 1.38 | 1.11 | 0.826 | 0.564 | 1.68 | 2.62 | -0.415 | 0.462
CCGACTGGGGCACAAGGTTACCATAAGCCAGCCC | 1.59 | 1.46 | 1.12 | -0.589 | 0.82 | 1.37 | 0.35 | -0.201
GATACAGGGACAGCTAGAGGCCAGAGTATGGAAA | 0.97 | 0.522 | 1.01 | -0.496 | 0.185 | 0.508 | 0.191 | -0.0729
CTACCATGGTGAACAAGGTCGTTGATTACTATTC | 1.04 | 0.598 | 0.184 | 0.982 | 0.913 | 1.99 | 1.1 | 1.41
TTTTGTAGATCAATAGAGGTTAAGAAAGTGCGCT | 1.27 | 0.945 | 0.869 | -0.0202 | 1.52 | 2.28 | -0.0563 | 0.777
CCTACTGGGACACGAAAGGTCATTGATTCAGTGA | 4.97 | 4.63 | 4.53 | 0.718 | 5.12 | 3.77 | 1.35 | 2.67
TAGCCTAGGTCATTGGGCCTGTATAGTACGCATC | 2.84 | 3.78 | 4.29 | 1.59 | 3.33 | 2.74 | 0.697 | 1.12
TCTAGCAGGCCAGAGGGTCACTAAAGAGGTACGG | 2.52 | 2.5 | 2.05 | -0.16 | 2.02 | 1.39 | -0.413 | 0.287
GGAAAGAGGGCAAAGTTGATAGCATCTGTCGACG | 1.93 | 2.84 | 2.38 | 1.85 | 2.81 | 1.08 | 0.0442 | 1.18
ATAAGTAGGTTAAGGGTCATTCAGGTTGGTTCGC | 4.19 | 4.8 | 3.75 | 2.28 | 6.11 | 3.65 | 2.27 | 4.94
CCGACTGGGCCATCAGGTCATTGATATCAACGTT | 2.62 | 2.06 | 1.8 | 0.194 | 1.38 | 3.17 | 2.95 | 1.67
TCTATTAGTTGAAGGACAACCGACGAGTCCGTTT | 0.756 | 0.368 | 0.728 | 2.05 | 0.435 | 0.552 | 0.684 | 1.62
CCAACTAGGTCAAGAGGTCAAAGTCCGCTTCCCG | 5.51 | 8.12 | 7.31 | 2.99 | 8.12 | 4.24 | 2.47 | 4.94
CAATCTAGGTCAAGGTCAAAGTCGGTTTGTGCCA | 5.05 | 5.89 | 6.37 | 3.25 | 5.61 | 4.65 | 4.37 | 4.3
TCTATTAGTTGATTAAGGCAACCGAAACAGCGGA | -0.49 | 0.163 | 0.201 | 1.35 | 0.349 | 0.746 | 0.601 | 0.261
